# Assay results published in PubChem BioAssay AID1259310 (The Scripps Research Institute Molecular Screening Center, 2017).
# Screen size: about 650,000 compounds; about 850 (0.13%) were called active. The full list was thinned out, with actives kept by preference. Unmarked numbers belong to inactive results. Rule as the data show it: active = normalized activity above about 1.9%; inactive = the rest.
# Biological target: F-box/WD repeat-containing protein 7 (Homo sapiens) (UniProt Q969H0)
# Assay: FBW7 E3 ligase activators, primary screen, biochemical, AlphaScreen, human (AID 1259310);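 also: purified mutant Fbw7 with reduced substrate affinity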
# Details: AlphaScreen FBW7–phospho-cyclin E peptide binding, activator screen; at 26.1 µM; hits give high values
# F-box/WD repeat-containing protein 7 (Homo sapiens), sequence (Q969H0 whole entry, looked up): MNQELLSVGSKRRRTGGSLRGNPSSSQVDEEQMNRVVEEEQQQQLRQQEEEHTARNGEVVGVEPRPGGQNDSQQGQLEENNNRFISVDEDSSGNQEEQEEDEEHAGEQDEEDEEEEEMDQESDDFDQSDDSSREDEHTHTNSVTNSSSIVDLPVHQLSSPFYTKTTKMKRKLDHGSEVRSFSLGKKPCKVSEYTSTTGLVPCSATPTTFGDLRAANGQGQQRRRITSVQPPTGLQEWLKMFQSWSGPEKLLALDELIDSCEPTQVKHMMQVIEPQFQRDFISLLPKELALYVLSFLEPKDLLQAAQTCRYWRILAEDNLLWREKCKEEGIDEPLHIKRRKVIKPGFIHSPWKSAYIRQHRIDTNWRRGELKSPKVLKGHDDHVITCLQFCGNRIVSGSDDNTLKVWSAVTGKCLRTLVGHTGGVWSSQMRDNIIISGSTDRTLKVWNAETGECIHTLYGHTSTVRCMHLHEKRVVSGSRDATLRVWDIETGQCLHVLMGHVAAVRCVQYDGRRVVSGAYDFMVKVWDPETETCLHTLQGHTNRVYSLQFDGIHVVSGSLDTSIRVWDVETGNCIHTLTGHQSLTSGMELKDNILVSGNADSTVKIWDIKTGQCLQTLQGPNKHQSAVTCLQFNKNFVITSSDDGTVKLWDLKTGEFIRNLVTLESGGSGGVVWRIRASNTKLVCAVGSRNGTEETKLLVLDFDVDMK
row,SMILES,normalized activity (activation)
1,COc1cccc(-c2nc(-c3ccccc3)c(-c3ccccc3)[nH]2)c1O,-0.07%
2,Oc1ccccc1-c1nc(-c2cccc(C(F)(F)F)c2)c(-c2ccccc2)[nH]1,0.23%
3,CCOC(=O)CSc1nc2ccsc2c(=O)n1CCc1ccc(OC)c(OC)c1,0.46%
4,NC(=O)CSc1ccc2nnc(-c3ccccn3)n2n1,69.7% (active)
5,Cc1ccc(C)c(C(=O)Nc2ncc(S(=O)(=O)c3ccc([N+](=O)[O-])cc3)s2)c1,-0.16%
6,CCC1(C)OC(=O)N(C)C1=O (centres undefined),2.13% (active)
7,O=C(CN1C(=O)c2cccc([N+](=O)[O-])c2C1=O)OCC(=O)c1ccc(Cl)cc1,-0.01%
8,COc1cc(Nc2nc(-c3c(C)noc3C)nc3c2ncn3C2CCCCC2)cc(OC)c1OC,-0.17%
9,COc1ccc(CC(=O)NNC(=O)c2ccccc2Cl)cc1,-0.11%
10,Fc1ccc(C2CC(c3cccs3)=NN2c2nc(-c3ccccc3)cs2)cc1 (centres undefined),-0.01%
11,COc1ccc(SCC(=O)NNC(=S)Nc2ccccc2)cc1,2.07% (active)
12,CCN(CC)C(=O)Cn1ncn2c(cc3ccsc32)c1=O,-0.03%
13,Cc1ccc2[nH]cc(C(=O)c3ccccc3)c(=O)c2c1,0.18%
14,CCCCNC(=O)CSc1nnc2c(n1)[nH]c1ccccc12,0.16%
15,CCCCSc1nnc2c(n1)OC(c1ccc(N(C)C)cc1)Nc1ccccc1-2 (centres undefined),0.3%
16,CCOC(=O)/C(C#N)=C/c1ccc(N2CCCCC2)cc1,1.85% (active)
17,Cc1cc(C)nc(/N=C(\N)N2CCOCC2)n1,0.35%
18,CCCC(c1nnnn1C(C)(C)C)N1CCN(Cc2ccccc2)CC1 (centres undefined),0.01%
19,O=C(CN(c1ccccc1)S(=O)(=O)c1ccccc1[N+](=O)[O-])N/N=C/c1ccco1,2.75% (active)
20,N/C(=N\OC(=O)CCCOc1ccc(Cl)cc1Cl)c1nonc1N,4.98% (active)
21,COc1cccc2c1OC1(CCN(C(=O)Nc3cccc(F)c3)CC1)OC2,-0.04%
22,c1cnc(Sc2nnc3ccccn23)nc1,0.1%
23,O=C(Cc1ccccn1)N1CCCC(c2nc(N3CCOCC3)ncc2-c2ccncc2)C1 (centres undefined),-0.05%
24,O=C(CN(c1ccccc1)S(=O)(=O)c1ccccc1[N+](=O)[O-])Nc1ccc(F)cc1,0.71%

row,SMILES,normalized activity (activation)
1,Cc1c(-c2nc3cnccn3c2NCc2ccc(F)cc2)cnn1C,-0.04%
2,C[C@@H](c1ccccc1)n1c(=O)[nH]c2ncc(-c3ccccc3)nc21,0.05%
3,C#CCN1C(=O)C(O)(CC(=O)c2ccc(OC)c([N+](=O)[O-])c2)c2ccccc21 (centres undefined),0.12%
4,O=c1[nH]c(C2COc3ccc(F)cc3C2)nc2ccc(-c3cn[nH]c3)cc12 (centres undefined),-0.05%
5,O=C(Cc1cccs1)NCCS(=O)(=O)N1CCN(c2ccccn2)CC1,0.01%
6,O=C(O)CSc1ccc2nnc(-c3ccc(F)cc3)n2n1,0.39%
7,CC(=O)Nc1ccc(Nc2nc(Nc3ccncn3)nc3nc[nH]c23)cc1,0.11%
8,O=C(O)CCCN1C(=O)C(=O)/C(=C(\O)c2ccccc2)C1c1cccc(F)c1 (centres undefined),-0.31%
9,C=CCN(C)C(=O)c1c(C(F)(F)F)nc2c(OC)cccn12,0.11%
10,CCc1nn(CC(=O)NCc2cccs2)c(=O)c2cc3ccsc3n12,-0.13%
11,CCOc1ccc(C(=O)Nc2cc3nn(-c4ccc(C)cc4)nc3cc2C)cc1[N+](=O)[O-],2.14% (active)
12,COc1ccc(C2Nc3cccc4cccc(c34)N2)c(OC)c1OC,0.39%
13,O=C(CSc1n[nH]c(-c2cccs2)n1)NC(=O)NC12CC3CC(CC(C3)C1)C2,-0.03%
14,CN(C)c1cccc(Nc2cc(C(=O)NC3CC3)c3ccccc3n2)c1,0.31%
15,COc1ccccc1NS(=O)(=O)c1cccc(NC(=O)c2cc(=O)[nH]c(=O)[nH]2)c1,-0.11%
16,COc1ccc(C2(O)CC(C(F)(F)F)=NN2C(=O)CCc2ccccc2)cc1 (centres undefined),0.67%
17,Cc1c(CCC#N)c(-n2ccnc2)n2c(nc3ccccc32)c1C#N,-0.21%
18,Cc1nc2c(C(=O)N3CCCC3)cnn2c(C)c1Cc1ccccc1Cl,-0.09%
19,CCCCOC(=O)c1cccc(NC(=O)CN2C(=O)c3ccccc3C2=O)c1,0.09%
20,O=C(CSc1nnc(Nc2ccccc2)s1)c1ccc(F)cc1,-0.08%
21,COCCn1nnnc1C(c1cc2ccc(C)cc2[nH]c1=O)N1CCCC1 (centres undefined),-0.04%
22,Cc1c(C(=O)N2CCOCC2)oc2c1-c1nn(CC(=O)NC(C)c3ccccc3)cc1CC2 (centres undefined),-0.04%
23,O=C1CC(c2noc(-c3ccco3)n2)CN1c1ccccc1 (centres undefined),-0.17%
24,O=C1C(=O)N(c2nc3ccccc3s2)C(c2ccc(O)cc2)/C1=C(\O)c1ccc(Cl)cc1 (centres undefined),-0.15%

row,SMILES,normalized activity (activation)
1,Cc1ccc2nc(SCC(=O)Nc3ccccc3C(N)=O)[nH]c2c1,0.11%
2,O=C(c1cnsc1)N1CCCC(c2ncncc2-c2ccncc2)C1 (centres undefined),0.35%
3,O=C1NC(=O)C(=Cc2ccc(OC(=O)c3ccc(Cl)c(Cl)c3)cc2)C(=O)N1,0.22%
4,CC1=C(C(=O)Nc2cccc(C(=O)Nc3cccc(Cl)c3C)c2)SCCO1,-0.1%
5,NNC(=O)CNC(=O)CNS(=O)(=O)c1ccc([N+](=O)[O-])cc1,1.97% (active)
6,C#CCN(C)C(=O)c1c(C(F)(F)F)nc2c(OC)cccn12,1.94% (active)
7,COCCCN1C(=O)C2C(C(=O)Nc3cccc(C)c3)C3C=CC2(O3)C1C(=O)NC1CCCC(C)C1C (centres undefined),0.2%
8,CCOc1ccc(-n2nc(C(=O)Nc3ccccc3C(F)(F)F)c3ccccc3c2=O)cc1,-0.03%
9,O=C(c1cnsc1)N1CCC(c2[nH]ncc2-c2ccncc2)CC1,2.18% (active)
10,O=C(Nc1ccc(N2CCOCC2)cc1)c1cccc(-n2nccc2NC(=O)C2CC2)c1,0.06%
11,COc1ccccc1-c1cnc2c(NCc3cccs3)nccn12,-0.21%
12,CN(C)C(=O)CN(C)C(=O)c1c(C(F)(F)F)nc2ccccn12,0.23%
13,O=C1CCCC2=C1C(c1cccnc1)Nc1ccc3ncccc3c12 (centres undefined),-0.33%
14,CC(=O)c1cccc(-c2nc3ncnc(NCCOc4ccccc4)c3[nH]2)c1,0.01%
15,Cc1cc(C)c2nc(N=C(N)N)nc(C)c2c1,1.86% (active)
16,COc1cccc(OC)c1C(=O)OCC(=O)NC1CCCCC1C (centres undefined),-0.19%
17,COc1cccc(NC(=O)CSc2ccc(Br)cc2)c1,0.07%
18,N/C(=N\OCc1cc2c(cc1Cl)OCO2)c1nonc1N,0.4%
19,COc1ccc(C(=O)NCCC(=O)NC2CCCC2)cc1OC,0.02%
20,O=C(CNC(=O)OCc1ccccc1)Oc1ccc2c(-c3ccccc3)cc(=O)oc2c1,-0.09%
21,CCC(c1nnnn1C1CCCC1)N1CCN(C(=O)c2ccco2)CC1 (centres undefined),-0.16%
22,CC(=O)N(Cc1cc2cc(C)cc(C)c2[nH]c1=O)CC1CCCO1 (centres undefined),0.12%
23,O=C(Nc1ccc(C(=O)Nc2nccs2)cc1)c1ccc2c(c1)C(=O)N(c1ccccc1-c1ccccc1)C2=O,-0.08%
24,CCC(c1nnnn1CCC(C)C)N1CCN(C(=O)c2ccco2)CC1 (centres undefined),2.16% (active)

row,SMILES,normalized activity (activation)
1,COc1ccc(/C=N/Nc2nc3nonc3nc2Nc2cccc(C)c2)cc1OC,-0.17%
2,CC(C)c1ccc(OCC(=O)N/N=C/c2cccnc2)cc1,-0.04%
3,COC(=O)c1ccc2c(c1)N(Cc1c(C)noc1C)C(=O)C(F)(F)O2,0.09%
4,Oc1ccccc1-c1nc(CI)no1,0.03%
5,Cc1c(NC(=O)c2ccc(Br)cc2)cccc1-c1nc2ccccc2o1,0.17%
6,Cc1ccc2c(c1)N(CC(=O)NC1CC1)C(=O)CO2,-0.26%
7,COc1ccc(NC(=S)C(=O)Nc2ccccc2)cc1,0.08%
8,O=C(Nc1ccccc1[N+](=O)[O-])c1cc(S(=O)(=O)Nc2cccc(F)c2)ccc1Cl,-0.02%
9,COc1cccc(NC(=O)Nc2ccc(-c3cn4c(C)c(C)nnc4n3)cc2)c1,1.87% (active)
10,C=CCn1c(=NC(=O)c2ccccc2[N+](=O)[O-])sc2cc(S(N)(=O)=O)ccc21,0%
11,COc1cccc(NC(=O)Nc2cc(OC)cc(OC)c2)c1,-0.06%
12,CCOc1ccc(Nc2nc(C)c([N+](=O)[O-])c(Nc3ccc(OC)cc3)n2)cc1,-0.11%
13,COc1cccc(C(=O)N2CCc3ccccc32)c1,0.05%
14,O=[N+]([O-])c1ccc(S(=O)(=O)NCCc2ccccc2)cc1,0.18%
15,C=CCNC(=O)c1cc2c(=O)n3cccc(C)c3nc2n1C,0.17%
16,CCOc1ccc(NC(C)C(=O)N/N=C/c2ccccc2O)cc1 (centres undefined),-0.35%
17,Cc1cc(=O)oc2cc(OCC(=O)N/N=C/c3ccc4c(c3)OCO4)ccc12,-0.03%
18,CC(C)CC(C(=O)NC1CCCC1)N(C(=O)c1snc(C(N)=O)c1N)C1CCCC1 (centres undefined),0.18%
19,COc1cc(Cl)c(C)cc1NC(=O)CCNC(=O)Cn1cnc2sc3c(c2c1=O)CCCC3,-0.1%
20,CCN1C(=O)c2cccc3c(NC(=O)C4CCCN4S(=O)(=O)c4ccc(OC)cc4)ccc1c23 (centres undefined),-0.03%
21,COCCn1nnnc1C(c1cc2cc(C)cc(C)c2[nH]c1=O)N1CCOCC1 (centres undefined),2.29% (active)
22,COCCNc1ncc(-c2cccs2)cn1,0.02%
